Assay [1] has as its system Wnt5a (protein binding on small-molecule microarray). Nature of the assay: small molecules binding Wnt5a protein – biophysical, small-molecule microarray, 635/667 nm fluorescence, primary screen (AID 1142).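 Further: fluorescence read at 667 nm with signal to noise per printed feature.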 As to conditions: 635 nm fluorescence, higher = more signal.
Assay [2] is described as follows: ATP-based viability of Huh7 replicon cells – cell-based, CellTiter-Glo luminescence, basal, 48 h, cytotoxicity control for HCV replication inhibitor project, primary screen (AID 1143).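 Further: Huh7 hepatoma cells carrying a hepatitis C replication reporter with no stimulus; test concentration not given here.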 The note with it: higher = more signal, called active from +8 up or from −8 down.
The nature of assay [3]: Pseudomonas biofilm growth suppression – PAO1 strain, BacTiter-Glo luminescence, LB-PBS, primary screen (AID 1144). As to conditions: P. aeruginosa PAO1 biofilm, 12 h, higher = more signal.
Assay [4] can be described thus: basal CRE-LacZ reporter activity in PC12 – cell-based, unstimulated, primary screen (AID 1145). The note with it: no forskolin, luminescence, 4.5 h, higher = more signal, called active from +8 up or from −8 down.
Assay [5] can be described thus: forskolin-driven CRE-LacZ activity in PC12 – cell-based, CRE-LacZ reporter, forskolin-stimulated, primary screen (AID 1146).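 Further: PC12 cells with 6xCRE LacZ reporter stimulated by forskolin 10 µM; beta-galactosidase reporter signal reflecting CREB driven transcription.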 As to conditions: luminescence, 4.5 h, higher = more signal, called active from +8 up or from −8 down.
Assay [6] concerns the target Streptavidin (Streptomyces avidinii) (UniProt P22629). Kind of assay: compounds binding control protein streptavidin – biophysical, small-molecule microarray, 635/667 nm fluorescence, artefact control for SMM compound annotation, primary screen (AID 1147).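 Further: signal reflects streptavidin binding to arrayed compounds as a control protein.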 The note with it: higher = more signal.
Assay [7] in a line: probe aInhba binding on compound microarray – biochemical, small-molecule microarray, 635/667 nm fluorescence, primary screen (AID 1148).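 Further: score merges 667nm spot fluorescence with signal-to-noise for antibody binding to printed compounds.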 As to conditions: higher = more signal.
Assay [8] addresses Torsin-1A (Homo sapiens) (UniProt O14656). Nature of the assay: TOR1A wild-type binding on microarray – cell lysate, small-molecule microarray, lysate, 635/667 nm, primary screen (AID 1149). As to conditions: COS7 hTOR1A-WT lysate, 635 nm fluorescence, higher = more signal.
Assay [9] shares this target. Nature of the assay: torsin A mutant lysate binding on microarrays – cell lysate, small-molecule microarray, COS7 lysate, 635/667 nm fluorescence, primary screen (AID 1150).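 Further: score pools 667 nm emission and signal to noise measuring lysate protein binding.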 As to conditions: COS7 hTOR1A mutant lysate, 635 nm fluorescence, higher = more signal.
For assay [10], the system named is Sonic hedgehog protein (Shh). Nature of the assay: Sonic hedgehog microarray binding compounds – biochemical, small-molecule microarray, 635/667 nm fluorescence, primary screen (AID 1151).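 Further: Shh protein binding to compounds spotted on small-molecule microarray slides; score combines spot fluorescence intensity with signal-to-noise across triplicate slides.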 The note with it: 635 nm fluorescence, higher = more signal.
Assay [11] can be described thus: optical density shifts of acrAB sulA E. coli – strain DRC41, OD650, 48 h, E. coli filamentation inducer project, primary screen (AID 1152).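 Further: E. coli MC1000 strain DRC41 lacking acrAB efflux pump and sulA.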 The note with it: higher = more signal, called active from +8 up or from −8 down.
Assay [12] can be described thus: probe aLefty1 binding on compound microarray – biochemical, small-molecule microarray, 635/667 nm fluorescence, primary screen (AID 1153).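 Further: score merges spot fluorescence with signal-to-noise ratio from the scanned slide images.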 The note with it: higher = more signal.
Assay [13] is described as follows: plasmodial surface anion channel blockers, osmotic lysis – cell-based, P. falciparum Indochina, OD700, 1 h, primary screen (AID 1154). As to conditions: P. falciparum Indochina infected RBC osmotic lysis, higher = more signal, called active from +8 up or from −8 down.
Assay [14] is described as follows: plasmodial surface anion channel blockers, osmotic lysis – cell-based, P. falciparum Indochina, OD700, 2 h, primary screen (AID 1155).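 Further: lysis reports solute entry through the parasite surface anion channel PSAC.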 As to conditions: P. falciparum Indochina infected erythrocytes, higher = more signal, called active from +8 up or from −8 down.
The nature of assay [15]: changes in parasitized red cell lysis, either direction – P. falciparum Indochina, OD700, 3 h, PSAC antagonist project, primary screen (AID 1156). As to conditions: P. falciparum-infected erythrocytes, osmotic lysis, higher = more signal, called active from +8 up or from −8 down.
The nature of assay [16]: plasmodial surface anion channel blockers, osmotic lysis – cell-based, P. falciparum Indochina, OD700, 18 h, primary screen (AID 1157). As to conditions: P. falciparum Indochina infected erythrocytes, osmotic lysis OD700, 18 h; higher = more signal, called active from +8 up or from −8 down.
Assay [17] can be described thus: S6 kinase pathway phospho-S6 level changes – cell-based, A549, cytoblot, luminescence, serum-stimulated, primary screen (AID 1158).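 Further: serum-stimulated A549 lung adenocarcinoma cells; signal is phosphorylated S6 detected by cytoblot immunostaining with HRP secondary.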 As to conditions: 5 h, higher = more signal.
Assay [18] addresses NADPH oxidase 2 (Homo sapiens) (UniProt P04839). Kind of assay: compounds shifting NOX2 Amplex Red fluorescence – cell-based, HEK293-NOX2, PMA-stimulated, NOX inhibitor project, primary screen (AID 1159). Further: test concentration not given here. As to conditions: 45 min, higher = more signal, called active from +8 up or from −8 down.
Assay [19] addresses NADPH oxidase 4 (Homo sapiens) (UniProt Q9NPH5). Kind of assay: compounds shifting NOX4 Amplex Red fluorescence – cell-based, HEK293-NOX4, tetracycline-induced, NOX inhibitor project, primary screen (AID 1160). The note with it: HEK293-NOX4, Amplex Red H2O2 fluorescence, 45 min; higher = more signal, called active from +8 up or from −8 down.
Assay [20] deals with NADPH oxidase 5 (Homo sapiens) (UniProt Q96PH1). Nature of the assay: compounds shifting NOX5 Amplex Red fluorescence – cell-based, HEK293-NOX5, NOX inhibitor project, primary screen (AID 1161). The note with it: HEK293-NOX5, ionomycin, 45 min, higher = more signal.

Active and inactive are the calls of the source. Unless noted, how the calls were made is not given here.

NADPH oxidase 2 (Homo sapiens), sequence (P04839 whole entry, looked up): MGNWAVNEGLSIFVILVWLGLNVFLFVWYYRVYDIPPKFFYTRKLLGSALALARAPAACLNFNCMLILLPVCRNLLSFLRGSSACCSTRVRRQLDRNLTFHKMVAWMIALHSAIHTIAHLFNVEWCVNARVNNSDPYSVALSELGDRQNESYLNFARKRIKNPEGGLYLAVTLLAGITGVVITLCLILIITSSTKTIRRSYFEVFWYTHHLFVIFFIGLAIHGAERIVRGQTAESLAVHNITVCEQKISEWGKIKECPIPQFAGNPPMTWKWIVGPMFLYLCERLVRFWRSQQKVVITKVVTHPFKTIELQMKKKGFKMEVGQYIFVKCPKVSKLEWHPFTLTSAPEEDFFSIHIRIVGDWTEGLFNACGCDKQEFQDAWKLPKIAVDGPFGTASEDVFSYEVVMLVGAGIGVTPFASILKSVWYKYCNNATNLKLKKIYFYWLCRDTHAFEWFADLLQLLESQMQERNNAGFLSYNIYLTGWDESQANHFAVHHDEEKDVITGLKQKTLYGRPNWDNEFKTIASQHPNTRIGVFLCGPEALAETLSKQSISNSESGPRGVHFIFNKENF
NADPH oxidase 4 (Homo sapiens), sequence (Q9NPH5 whole entry, looked up): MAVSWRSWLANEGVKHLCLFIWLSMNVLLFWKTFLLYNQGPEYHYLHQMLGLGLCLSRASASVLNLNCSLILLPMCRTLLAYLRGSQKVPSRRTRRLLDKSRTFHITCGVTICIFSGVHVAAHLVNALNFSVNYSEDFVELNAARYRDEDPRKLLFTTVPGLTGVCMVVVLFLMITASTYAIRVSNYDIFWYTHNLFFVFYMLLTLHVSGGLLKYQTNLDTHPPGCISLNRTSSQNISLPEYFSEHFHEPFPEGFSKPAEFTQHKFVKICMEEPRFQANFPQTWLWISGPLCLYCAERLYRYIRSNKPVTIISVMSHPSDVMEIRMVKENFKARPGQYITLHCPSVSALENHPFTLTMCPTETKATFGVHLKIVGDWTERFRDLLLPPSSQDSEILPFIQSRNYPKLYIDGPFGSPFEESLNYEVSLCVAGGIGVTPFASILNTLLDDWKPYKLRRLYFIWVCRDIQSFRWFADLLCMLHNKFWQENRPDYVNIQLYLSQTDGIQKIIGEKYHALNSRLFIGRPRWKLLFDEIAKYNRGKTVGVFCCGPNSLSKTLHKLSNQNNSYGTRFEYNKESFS
NADPH oxidase 5 (Homo sapiens), sequence (Q96PH1 whole entry, looked up): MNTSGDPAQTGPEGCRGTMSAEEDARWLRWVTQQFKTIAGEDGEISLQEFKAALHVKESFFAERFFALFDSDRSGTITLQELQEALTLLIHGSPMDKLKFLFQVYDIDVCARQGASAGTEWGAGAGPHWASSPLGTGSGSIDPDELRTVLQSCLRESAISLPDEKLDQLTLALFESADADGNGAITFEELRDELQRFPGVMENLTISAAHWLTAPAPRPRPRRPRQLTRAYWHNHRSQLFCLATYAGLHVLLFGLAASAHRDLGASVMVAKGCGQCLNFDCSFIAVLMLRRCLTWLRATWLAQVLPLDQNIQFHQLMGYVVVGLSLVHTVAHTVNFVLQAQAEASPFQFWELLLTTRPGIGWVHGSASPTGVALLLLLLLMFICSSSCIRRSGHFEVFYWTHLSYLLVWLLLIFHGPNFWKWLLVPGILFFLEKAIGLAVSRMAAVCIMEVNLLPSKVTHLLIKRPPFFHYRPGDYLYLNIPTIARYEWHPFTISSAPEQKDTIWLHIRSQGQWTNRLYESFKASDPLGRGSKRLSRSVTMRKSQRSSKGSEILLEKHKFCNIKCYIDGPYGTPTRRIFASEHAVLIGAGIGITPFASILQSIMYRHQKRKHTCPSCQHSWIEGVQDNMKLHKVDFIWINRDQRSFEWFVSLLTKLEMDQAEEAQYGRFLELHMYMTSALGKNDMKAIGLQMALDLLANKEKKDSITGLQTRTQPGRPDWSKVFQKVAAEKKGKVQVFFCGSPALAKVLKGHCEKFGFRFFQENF
Torsin-1A (Homo sapiens), sequence (O14656 whole entry, looked up): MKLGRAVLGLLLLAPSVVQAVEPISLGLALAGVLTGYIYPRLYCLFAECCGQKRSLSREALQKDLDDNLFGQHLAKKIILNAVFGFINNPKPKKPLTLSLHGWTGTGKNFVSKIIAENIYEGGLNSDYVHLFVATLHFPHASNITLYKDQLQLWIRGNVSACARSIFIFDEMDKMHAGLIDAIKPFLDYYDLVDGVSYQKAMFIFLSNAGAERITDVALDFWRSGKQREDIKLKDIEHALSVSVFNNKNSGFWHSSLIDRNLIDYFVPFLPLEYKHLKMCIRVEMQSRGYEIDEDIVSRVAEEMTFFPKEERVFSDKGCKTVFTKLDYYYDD
Streptavidin (Streptomyces avidinii), sequence (P22629 whole entry, looked up): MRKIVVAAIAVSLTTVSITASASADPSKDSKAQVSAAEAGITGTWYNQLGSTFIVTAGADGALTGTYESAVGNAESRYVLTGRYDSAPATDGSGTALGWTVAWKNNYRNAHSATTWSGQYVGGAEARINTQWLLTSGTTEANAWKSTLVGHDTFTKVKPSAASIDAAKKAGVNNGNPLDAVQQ

Take `CCOC(=O)C1=CCC(c2cccn2C(=O)OC(C)(C)C)N(S(=O)(=O)c2ccc(C)cc2)C1` (stereo not given): the composite z-score in [1] was 0.0845; in assay [6], 1.99; in assay [7] it was 0.18; with Torsin-1A (Homo sapiens) [8], 0.0444; with Torsin-1A (Homo sapiens) [9], 0.461; in [10] it was 0.157. In [12], this molecule showed a composite z-score of 0.245. Besides, the z-score in assay [2] is -4.35 (inactive); in assay [3], 0.0401 (inactive); in assay [4], 0.136 (inactive); in assay [5] it was 19.4 (active); in assay [11], -0.258 (inactive); in assay [13] it was 7.3 (inactive). For the same molecule, the z-score in [14] was 1.26 (inactive); in [15] it was 0.312 (inactive); in assay [16] it was 0.486 (inactive); in assay [17] it was -0.0414; in [18], -0.035 (inactive); in assay [19], 0.754 (inactive). Further, the z-score in assay [20] came to 0.499.

Take `COc1ccc([Si](C)(C)[C@H]2[C@H](CC(=O)N3CCC[C@H]3CO)O[C@@]3(C(=O)N(C)c4c(Br)cc(C)cc43)[C@@H]2C)cc1`: the composite z-score in assay [1] stood at 1.55; in assay [6], 3.28; in assay [7] it was 0.462; in the assay with Torsin-1A (Homo sapiens) [8], 2.05; with Torsin-1A (Homo sapiens) [9], 1.5; in [10], 1.6. Also, the composite z-score in assay [12] turned out to be 1. Further, the z-score was -1.11 (inactive) in assay [2]; -0.518 (inactive) in assay [3]; 0.758 (inactive) in assay [4]; 1.09 (inactive) in [5]; -0.437 (inactive) in assay [11]; 2.11 (inactive) in assay [13]. The z-score was 0.179 (inactive) in assay [14]; -0.192 (inactive) in [15]; 0.62 (inactive) in [16]; 0.488 in [17]; 0.951 (inactive) in assay [18]; 0.657 (inactive) in assay [19]. The z-score in [20] was determined as 3.04.

As for `CN(C)CCCC[C@@H]1NC(=O)[C@H]2C[C@@H](C(=O)NCCCCCCNC(=O)CS)[C@@H](c3cccc(OCCO)c3)N2C1=O`, the composite z-score in [1] is 0.1; in [6], 0.0448; in [7], -0.101; with Torsin-1A (Homo sapiens) [8], 0.0638; with Torsin-1A (Homo sapiens) [9] it was 0.767; in assay [10] it was 0.871. Also, the composite z-score in [12] is -0.139. For the same molecule, the z-score in assay [2] is 1.17 (inactive); in assay [3], -0.444 (inactive); in assay [4] it was -0.809 (inactive); in [5] it was -1.09 (inactive); in [11], -0.175 (inactive); in assay [13], 2.29 (inactive). For the same molecule, the z-score in [14] was 0.677 (inactive); in assay [15], 1.26 (inactive); in [16], 0.228 (inactive); in assay [17], -0.617; in [18], 1.07 (inactive); in assay [19], 0.981 (inactive). Further, the z-score in assay [20] amounted to 0.992.

Turning to `COC(=O)[C@@]1(Cc2ccc(F)cc2)[C@H]2c3cc(C(=O)N4CCCC4)n(CCSCCO)c3C[C@H]2CN1C(=O)c1ccccc1`, the composite z-score in [1] is 0.0841; in [6] it was -0.383; in [7], -0.0477; with Torsin-1A (Homo sapiens) [8], -0.319; in the assay with Torsin-1A (Homo sapiens) [9] it was 0.301; in [10] it was -0.697. This molecule registered a composite z-score in assay [12] of 0.433. In addition, the z-score is -1.11 (inactive) in [2]; -0.375 (inactive) in assay [3]; 0.397 (inactive) in assay [4]; 1.13 (inactive) in assay [5]; -0.683 (inactive) in assay [11]; 1.37 (inactive) in assay [13]. For the same molecule, the z-score in [14] was 0.367 (inactive); in assay [15], 0.189 (inactive); in assay [16], 0.618 (inactive); in [17] it was 0.332; in assay [18] it was 0.639 (inactive); in [19], -0.179 (inactive). Besides, the z-score in assay [20] is -0.345.

The values above are taken from PubChem BioAssay.
